Source: PubChem BioAssay AID2314 (National Center for Advancing Translational Sciences (NCATS), 2010)
Among all 300,000 compounds or so, about 37,000 (12%) were called active. This excerpt belongs to a sample that is enriched for actives. Unmarked numbers belong to inactive results. No stated cut-off is given here; in the data, active means max response mostly above about 13% (no sharp cut-off); inactive means mostly below about 14%.

Assay: Cycloheximide Counterscreen for Small Molecule Inhibitors of Shiga Toxin; further: read at 38.3 µM for the half of the compounds with a filed dose; 0% is about no effect
Settings: cell reporter, cycloheximide protein synthesis inhibition counterscreen; active compounds read high
Work on `O=C(c1cc2nc(-c3ccccc3)cc(-c3ccccc3)n2n1)N1CCC2(CC1)OCCO2` yielded a max response of 3.88%. With `c1ccc2cc3[nH]c(CN4CCCCC4)nc3cc2c1` the max response was 31.1%. `Cc1ccc(S(=O)(=O)N(Cc2ccc(Cl)cc2)c2ccccc2C(=O)NCc2cccnc2)cc1` showed a max response of 7.18%. In the case of `Cc1[nH]c2ccccc2c1SCC(=O)Nc1nccs1`, the max response is reported as 29.5% (active). For `O=C(Nc1cccc(Cl)c1Cl)c1ccccc1NC(=O)C1CC=CCC1C(=O)O` (stereo not drawn), the max response was 26.8% (active). `O=C(c1cccc(S(=O)(=O)Nc2ccccc2Cl)c1)N1CCN(C(=O)c2ccco2)CC1` showed a max response of -0.249%. With `Cc1ccc(/C=N/NC(=O)c2cc3ccccc3cc2O)o1` the max response was 19.4% (active). `CC(=O)OCc1cc2cc(C)ccc2[nH]c1=O` gave a max response of -2.45%. For `CSCC[C@H](NC(=O)OC(C)(C)C)C(=O)N/N=C/c1cc2ccc(C)cc2nc1Cl`, the max response was -2.35%. `O=S(=O)(c1ccc(-c2ccno2)s1)N1CCCCC1` showed a max response of -3.51%. With `CCCOc1ccc(C(=O)NCCc2ccccc2)cc1` the max response was 27% (active). Molecule `CCC(CC)c1nnc(NC(=O)c2nn(C)c(=O)c3ccccc23)s1` has a max response of -3.83%. `CCN(CC(=O)NCC(=O)Nc1cccc(C)c1C)Cc1ccccc1` gave a max response of -0.652%. `COc1nc(NC2CCCCC2)nc(N2CCCCCC2)n1` gave a max response of 8.36%. Molecule `CCCCNC(=O)c1cn(CC)c2cc(N3CCN(C(=O)c4ccco4)CC3)c(F)cc2c1=O` has a max response of -2.67%. With `O=C(Cn1nc(CNc2ccc(Cl)cc2)[n+]2c1CCCCC2)c1ccc(Cl)cc1` the max response was 11%. Work on `Cc1cc(-c2n[nH]c(=S)n2-c2ccc(C)c(C)c2)no1` yielded a max response of 10.2%. With `COc1ccc(C(=O)NNC(=O)c2cc(C)[nH]n2)cc1` the max response was 3.07%. Work on `COC(=O)COc1cccc2c(=O)n(CC(=O)NCc3ccccc3)ccc12` yielded a max response of -1.91%. For `CCN(CCn1cccn1)Cc1nc(-c2ccc(C(=O)OC)cc2)no1`, the max response was -4.94%. Molecule `Cn1c(=NC(=O)CSCC(=O)N2CCCCC2)sc2ccccc21` has a max response of 2.51%. For `Cc1c(CCC(=O)N[C@@H](CC(C)C)C(=O)O)c(=O)oc2c(C)c3oc4c(c3cc12)CCCC4`, the max response was -2.26%. `O=S(=O)(NC1CC1)c1ccc(Cl)cc1` showed a max response of -3.78%. With `NNc1nc2c(Cl)cccc2s1` the max response was 53.2% (active). Molecule `Cc1ccc(NC(=O)Cn2cccc2C2=NC(c3ccccc3)CO2)c(C)c1` (stereo not drawn) has a max response of -4.36%. Molecule `CCCC(=O)N(CCN1CCOCC1)c1nc2ccc(OCC)cc2s1` has a max response of 16.6%. With `NS(=O)(=O)c1ccc(NC(=S)NNC(=O)c2cccs2)cc1` the max response was 29.3% (active). With `O=C1N=C(N2CCOCC2)S/C1=C\C=C/c1ccccc1` the max response was 44.4% (active). Work on `CCN(CC)S(=O)(=O)c1ccc(Cl)c(C(=O)NC(C)C(c2cccs2)N2CCCC2)c1` (stereo not drawn) yielded a max response of 3.13%. `O=C(Nc1nnc(-c2ccc(F)cc2)s1)c1c(F)cccc1Cl` gave a max response of -1.16%. Work on `Oc1ccccc1N1CCN(c2ncnc3sc(-c4ccccc4)cc23)CC1` yielded a max response of 9.53%. `Cc1ccc(-c2nnc(Nc3ccc(C(=O)N(C)C)cc3)c3ccccc23)cc1S(N)(=O)=O` gave a max response of -2.16%. `COC(=O)Cc1cnc(NC(=O)CSc2nc(C(C)C)cc(=O)[nH]2)s1` showed a max response of -1.1%. With `CCOc1cc(/C=C2/N=C(c3ccc(C(C)(C)C)cc3)OC2=O)cc(Cl)c1OS(C)(=O)=O` the max response was -4.6%. `COc1cc(N2CCCC2)c(OC)cc1/C=C(/C#N)c1cccc(Br)c1` showed a max response of -3.93%. With `O=C(CC1Nc2ccccc2NC1=O)Nc1ccccc1NC(=O)CC1Nc2ccccc2NC1=O` (stereo not drawn) the max response was 34.5% (active). Molecule `CCN(CC)CCOCCOc1ccc(Cl)c2ccccc12` has a max response of -2.87%. For `Cc1nn2c(c1-c1ccccc1)N=C(c1ccco1)CC2c1ccccc1` (stereo not drawn), the max response was 20.9% (active). Molecule `O=C(O)CCCN1C(=O)C2C3c4ccccc4C(c4ccccc43)[C@@H]2C1=O` (stereo partly drawn) has a max response of -1.2%. With `O=C(COc1ccccc1)N1CCc2ccccc2C1` the max response was 28.7% (active). `CCOC(=O)c1c(-c2ccccc2)oc2ccc(OCC(=O)NN)cc12` gave a max response of -3.08%. `O=C(CC1NCCNC1=O)Nc1cc(Cl)cc(Cl)c1` (stereo not drawn) showed a max response of -5.54%. Work on `S=c1[nH]nc(-c2cc(-c3ccsc3)n[nH]2)n1-c1ccccc1` yielded a max response of 6.52%. For `COc1ccc(C(CNC(=O)c2cc3c(s2)CCCC3)N2CCOCC2)cc1` (stereo not drawn), the max response was 5.2%. Work on `CCOC(=O)N1CCN(C(=O)C(=O)Nc2sc3c(c2C#N)CC(C)(C)OC3)CC1` yielded a max response of -4.16%. `CCOc1ccc(NC(=O)[C@H](C)NC(=O)C2CC(=O)N(c3ccc(OC)cc3)C2)cc1` (stereo partly drawn) gave a max response of 4.95%. In the case of `Cc1c(C(=O)N(C)CCc2cnn(C)c2)oc2c(F)cccc12`, the max response is reported as -2.99%. Work on `COc1cc(Cl)ccc1OCc1cc(C(=O)N(C)CCc2c(C)n[nH]c2C)no1` yielded a max response of 32.5%.
